From PubChem BioAssay
The list is not random: actives were taken first. Their share in the collection is about 7.2%.
Sm TGR block: blocks Schistosoma mansoni thioredoxin glutathione reductase; purified TGR, DTNB reduction, TNB absorbance 405 nm; Potency, µM (highest dose often 114 µM), most hits filed as inhibitors; 360,000 tested, 3% active; also: nearly all actives have a fitted effect of over 60% in size
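First, TGR (20 nM dispensed) and NADPH were mixed with compound. Second, a 15 min room-temperature incubation followed. Third, further NADPH and then DTNB were added to start the reaction. Finally, TNB absorbance was monitored kinetically.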
Lassa entry inh: Lassa virus entry inhibition; Lassa virus pseudotype entry inhibition, cell reporter; Potency, µM (top dose mostly 37.9 µM), most hits filed as inhibitors; 300,000 tested, 1.2% active; AID 540256; calls by dose curve; tested in HEK293 cells; also: nearly all actives have a fitted effect of over 50% in size
RE007 growth inh: less growth of the S. pombe RE007 Vpr strain. S. pombe RE007 Vpr strain, BacTiter-Glo ATP luminescence, 24 h. Potency, µM (top dose mostly 92.2 µM), usual class: inhibitors. 360,000 tested, 0.21% active; active = well fitted falling curve with a large enough effect; inconclusive = small, poorly fitted or top-dose-only effect; inactive = no such curve, though single readings can be large or run the other way; also: nearly all actives have a fitted effect of over 50% in size
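Fission yeast RE007 carrying one integrated HIV-1 vpr copy, seeded at OD 0.01 in PMG+AL medium with 23 nL pinned compound. Grown 24 h at 30 degrees; viability read by BacTiter-Glo luminescence after 5 min.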
Marburg entry inh: inhibitors of Marburg virus binding or cell entry; AID 540276; Potency, µM (highest dose often 37.8 µM), actives largely listed as inhibitors; 300,000 tested, 1.8% active; Marburg virus pseudotyped entry inhibition, cell reporter; calls by dose curve; tested in HEK293 cells
HCV inhibitor: inhibitors of hepatitis C virus infection; Huh7.5.1 HCVcc-Cre infection, luciferase reporter, 44 h; Potency, µM (titrated, usually from 41.8 µM), usual class: inhibitors; 340,000 tested, 3.4% active
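Seed cells (1,000/well) for 4 h; treat with compound and infect with HCVcc-Cre, moi about 0.5. Incubate 44 h, then detect luciferase activity.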
FMDV inh: blocks foot and mouth disease virus. 410,000 tested, 1.2% active. Potency, µM (titrated, usually from 57.9 µM), usual class: inhibitors. FMDV antiviral cell-based qHTS; calls by dose curve; tested in HEK293T cells; also: read-out not given here; nearly all actives have a fitted effect of over 45% in size
A number is an active result; – = inactive; ? = inconclusive; · = no result shown. Unless noted, calls follow the shape of the dose curve; as a rule, active = well fitted curve in the direction sought with a large enough effect; inconclusive = small, poorly fitted or top-dose-only effect, or another doubt; inactive = no such curve, though single readings can be large; an effect the other way counts as inactive or inconclusive.

SMILES | Sm TGR block | Lassa entry inh | RE007 growth inh | Marburg entry inh | HCV inhibitor | FMDV inh
CCN(CC)C(=O)Cc1ccccc1 | – | · | – | · | – | –
COc1ccc(N2C(=O)CC(N(CCc3ccccc3)C(=O)c3ccccc3)C2=O)cc1 (centres undefined) | – | – | – | – | – | –
CCOc1ccc(Nc2nc3c(S(=O)(=O)c4ccc(CC)cc4)nnn3c3ccc(Cl)cc23)cc1 | – | · | · | ? | · | –
COc1ccc(C2C(C(=O)Nc3cccnc3)=C(C)Nc3nc(-c4ccco4)nn32)cc1 (centres undefined) | 50.1µM | · | – | – | – | –
CCN(CC)S(=O)(=O)c1ccc(C(=O)Nc2cc(C)cc(C)c2)cc1 | – | ? | – | ? | – | –
COC(=O)C1=CN(Cc2ccccc2)C=C(C(=O)OC)C1c1cc(F)ccc1F | – | 7.08µM | – | – | – | –
COc1ccc(C2C=C(c3ccccc3)Nc3nc(NC(=O)c4ccc(C)cc4)nn32)cc1 (centres undefined) | – | – | · | ? | · | –
CC1=C/C(=N\OS(=O)(=O)c2ccccc2)C(C(C)C)=CC1=O | ? | ? | ? | ? | ? | 28.2µM
CCCCN(CCCC)c1nc(-c2ccncc2)nc2ccccc12 | – | · | – | · | – | 28µM
Cc1ccc(C(=O)/C=C/c2ccc3c(c2)OCCO3)c(O)c1 | – | – | – | – | – | –
O=C(CSC1=Nc2ccccc2C2=NC(Cc3c[nH]c4ccccc34)C(=O)N12)NC1CCCCC1 (centres undefined) | – | ? | – | – | – | –
O=[N+]([O-])c1ccc(/C=N/Nc2cc(Cl)nc(-c3ccccc3)n2)cc1 | – | – | – | – | ? | –
COc1ccc(-c2nnc(SCC(=O)Nc3cccc(C(F)(F)F)c3)nc2-c2ccc(OC)cc2)cc1 | – | ? | · | · | · | –
COc1cccc2c1C(CO)N1C(C#N)C3CC(C(=O)O)C(C1C2)N3C (centres undefined) | – | · | – | · | 1.1µM | –
Cc1ccc(C)c(NC(=O)Nc2cc3c(cc2N2CCCCC2)n(C)c(=O)n3C)c1 | – | ? | · | ? | · | –
O=C1c2cccc(NCCCNCCO)c2C(=O)c2cccc(NCCCNCCO)c21 | · | – | ? | ? | ? | –
COc1c(C(=O)Nc2ccc(CN3CCOCC3)cc2)cc2ccccc2c1Br | – | – | – | – | 13µM | ?
Cc1cc(C(=O)COC(=O)c2ccc(N)c([N+](=O)[O-])c2)c(C)n1-c1ccc2c(c1)OCO2 | – | – | – | – | 2µM | –
Cc1oc(-c2ccccc2NC(=O)c2ccsc2)nc1CN(C)Cc1ccc2c(c1)CCCN2C | · | · | · | · | · | –
CCOc1cc(/C=N/NC(N)=O)cc(Br)c1OCC(=O)Nc1cccc2ccccc12 | – | – | – | – | 18µM | ?
Cc1c(C#N)c(NC(=O)CCl)n(Cc2ccccc2)c1C | 3.2µM | ? | – | ? | ? | 11µM
Cc1ccc(-c2nn(-c3ccccc3)cc2C(=O)N2CCN(c3ccccn3)CC2)cc1 | – | – | – | ? | 11µM | –
Cc1ccccc1OCc1nnc(SCC(=O)Nc2ccc3nc(SCC(=O)Nc4ccccc4)sc3c2)n1C | – | ? | – | ? | 1.1µM | –
O=C(Nc1ccc(N2CCN(C(=O)c3ccco3)CC2)c(Cl)c1)c1cc2ccccc2o1 | – | ? | – | ? | 3.5µM | 8.9µM
CC(C)N(Cc1nc(-c2ccc(Cl)cc2)no1)C(=O)c1ccco1 | – | – | · | – | · | ?
SMILES | Sm TGR block | Lassa entry inh | RE007 growth inh | Marburg entry inh | HCV inhibitor | FMDV inh
CCN(C(=O)COC(=O)c1cc(C)n(C2CC2)c1C)c1ccccc1 | – | – | – | – | – | –
COc1ccccc1-c1nc(C#N)c(N2CCc3ccccc3C2)o1 | – | – | – | ? | 11µM | –
O=[N+]([O-])c1cccc(/C=N/Nc2cc(Cl)nc(-c3ccccc3)n2)c1 | – | 10µM | – | – | ? | ?
O=C(O)CCc1ccc(-c2cccs2)n1Cc1ccco1 | ? | – | – | – | – | ·
COc1cc(SC)ccc1C(=O)Nc1ccc(S(=O)(=O)Nc2nccc(C)n2)cc1 | – | ? | · | · | · | –
CC(C)[C@H](NC(=O)c1ccc(C(C)(C)C)cc1)C(=O)N1CCN(Cc2ccc3c(c2)OCO3)CC1 | · | ? | – | ? | 11µM | ?
Cc1ccccc1-n1c(SCc2ccccn2)nc2n[nH]c(C)c2c1=N | – | ? | – | ? | 11µM | –
CCN(C(=O)c1cc2c(s1)-c1ccccc1OC2)c1cc(OC)ccc1OC | – | · | – | · | 13µM | –
COc1cccc(-c2cc(C(F)(F)F)n3ncc(C(=O)NCC4CCCO4)c3n2)c1 (centres undefined) | ? | ? | – | ? | ? | 28.2µM
Cc1ccccc1CN(c1ccc(C(=O)NCCC2=CCCCC2)cc1)S(C)(=O)=O | – | 16µM | – | ? | – | –
N#CCCn1c(=O)c(-c2ccc(Cl)cc2)nc2cnc(Oc3ccccc3)nc21 | · | · | · | · | · | –
